Columns and labels:
Settings in all cases: concentration: 1 μM, replicates: in singlicate; n = 1
[1] = system: T1, ASK2
T1 construct: gene MAP3K6

[2] = system: AURKA
[3] = system: AURKB
[4] = system: AURKC
[5] = system: AXL
[6] = system: T2, BIKE
T2 construct: gene BMP2K

[7] = system: BLK
[8] = system: BMPR1A
[9] = system: BMPR1B
[10] = system: BMPR2
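Also: KINOMEscan kinase panel screen.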

SMILES	%Inh [1]	%Inh [2]	%Inh [3]	%Inh [4]	%Inh [5]	%Inh [6]	%Inh [7]	%Inh [8]	%Inh [9]	%Inh [10]
Cc1ccc(O)cc1Nc1ccnc2ccc(C(C)(C)C)cc12 [GW856805]	32%	30%	36%	24%	42%	9%	95.1%	16%	79%	33%
Cc1ccc(O)cc1Nc1ccnc2cc(-c3ccc(CN4CCCCC4)o3)ccc12 [GW557777]	0%	0%	0%	15%	0%	4%	99.7%	61%	99.9%	0%
COc1ccc(NC(=O)c2ccoc2)cc1-c1ccc(C(=O)NCC2CC2)cc1 [GW810437]	0%	1%	33%	0%	0%	0%	21%	7%	2%	46%
CCNc1nccc(-c2c(-c3ccc(F)cc3)ncn2C2CCN(C)CC2)n1	0%	0%	0%	8%	0%	13%	3%	0%	0%	0%
Cl.O=C(Nc1ccc(Oc2ccc3[nH]c(NC(=O)c4ccco4)nc3c2)cc1)Nc1cc(C(F)(F)F)ccc1F [GW683134]	0%	0%	92.6%	50%	96%	15%	54%	0%	0%	0%
Cc1cc(-c2ccnc(Nc3cccc(C#N)c3)n2)cc(C)c1O [GSK1440913]	11%	47%	19%	70%	51%	99.5%	0%	0%	0%	16%
CN1CCN(Cc2ccc(NC(=O)Nc3ccc(N(C)c4ccnc(Nc5ccc(CS(C)(=O)=O)cc5)n4)cc3)cc2)CC1.Cl [GW827654]	4%	99.9%	99.7%	98.5%	99.3%	93.2%	94.1%	44%	96.2%	87%
CC(=O)Nc1cn2nc(Oc3cccc(NC(=O)c4cccc(C(F)(F)F)c4)c3)ccc2n1	0%	0%	60%	74%	51%	18%	98.2%	10%	0%	0%
COc1cc(Nc2nccc(N3CCC(NC(=O)Nc4ccc5c(c4)OCO5)C3)n2)cc(OC)c1OC (stereo not drawn) [GSK1379766]	12%	86%	69%	90.1%	0%	74%	0%	0%	0%	30%
COC(=O)Nc1nc2ccc(Oc3ccc(NC(=O)Nc4cc(C(F)(F)F)ccc4F)cc3)cc2[nH]1.Cl [GW654607]	15%	0%	92.3%	42%	97.3%	10%	67%	18%	0%	0%
Cc1ccc(C)c(NC(=O)Nc2ccc(C)c(-c3ccc(C(=O)Nc4ccncc4)cc3)c2)c1 [GSK1398473]	0%	0%	21%	22%	90%	13%	0%	0%	0%	0%
Cc1cccc(Nc2nc(NCCN)ncc2C(N)=O)c1 [GSK1292139]	8%	18%	0%	25%	9%	77%	1%	0%	0%	70%
O=C(Nc1n[nH]c2nc(-c3cccc(O)c3)ccc12)C1CC1 [SB-711805]	0%	9%	19%	23%	12%	34%	0%	8%	86%	34%
COc1cccc(NC(=O)NCCNc2ccnc(Nc3ccc(F)cc3)n2)c1 [GSK1379879]	0%	19%	40%	45%	3%	14%	18%	0%	0%	5%
CCNC(=O)/C=C/c1n[nH]c2cc(Sc3ccccc3C(=O)NC)ccc12	0%	86%	97.4%	84%	76%	48%	7%	12%	30%	1%
Cc1ccc(NC(=O)c2ccc(Cl)c(Cl)c2)cc1-c1ccc(C(=O)Nc2ccncc2)cc1 [GSK1398460]	0%	7%	1%	67%	100%	40%	45%	0%	0%	0%
CCn1c(-c2nonc2N)nc2c(-c3ccccc3)ncc(OCCCN)c21.O=C(O)C(F)(F)F.O=C(O)C(F)(F)F [GSK260205]	0%	0%	36%	0%	0%	8%	20%	0%	0%	2%

SMILES	%Inh [1]	%Inh [2]	%Inh [3]	%Inh [4]	%Inh [5]	%Inh [6]	%Inh [7]	%Inh [8]	%Inh [9]	%Inh [10]
O=C(O)C(F)(F)F.O=c1[nH]ccc2nc(N[C@@H]3CCNC3)nc(Nc3ccc4c(c3)S(=O)(=O)CC4)c12 [GSK2181306]	38%	83%	72%	87%	100%	98.8%	28%	0%	7%	99.5%
N#Cc1cnc2cc(-c3cnc(CNCCN4CCOCC4)s3)ccc2c1Nc1ccc(Oc2ccccc2)cc1 [GW664114]	9%	0%	39%	25%	98%	9%	99%	0%	0%	8%
Cn1cc(-c2cnc(N)c3c(-c4ccc5c(c4)CCN5C(=O)Cc4ccccc4)csc23)cn1 [GSK2593074]	17%	24%	97.8%	92.2%	95.9%	0%	93%	1%	6%	6%
O=C(Nc1n[nH]c2cc(-c3cccs3)ccc12)C1CC1 [SB-731284]	39%	42%	51%	42%	0%	84%	0%	2%	35%	24%
Fc1cc(Cl)ccc1Nc1ccnc2cc(-c3ccc(CN4CCOCC4)o3)ccc12 [GW560109]	8%	89%	35%	35%	40%	21%	94.4%	18%	62%	0%
O=C(Nc1c(F)cccc1F)c1cc(C(=O)c2ccccc2F)c[nH]1 [GSK1326180]	0%	0%	0%	0%	24%	0%	0%	6%	0%	1%
CCn1cnc2c(NCc3ccccc3)ncnc21 [SKF-96418]	0%	0%	41%	0%	0%	0%	16%	0%	0%	48%
COC(=O)Nc1nc2ccc(Oc3ccc(CC(=O)Nc4cc(C(F)(F)F)ccc4F)cc3)cc2[nH]1 [GW680903]	0%	0%	60%	52%	23%	3%	32%	6%	0%	1%
Nc1ncc(-c2ccc3nccc(-c4ccncc4)c3c2)cc1S(=O)(=O)N1CCCCC1 [GSK1693850]	0%	59%	31%	35%	52%	14%	0%	0%	0%	0%
O=C1NC(=O)C(c2ccccc2Cl)=C1Nc1cccc(Cl)c1 [SB-342409]	0%	0%	22%	0%	0%	15%	2%	0%	0%	0%
CN(C)CCOc1ccc(-c2cc(-c3ccc(Cl)c(O)c3)c(-c3ccncc3)[nH]2)cc1.Cl.Cl [SB-684387]	0%	21%	0%	0%	0%	0%	64%	90.6%	29%	10%
Nc1ncnc2scc(-c3ccc(NC(=O)Cc4cc(F)ccc4F)cc3)c12.O=C(O)C(F)(F)F [SB-731254-M]	21%	53%	98.6%	45%	36%	7%	36%	22%	10%	0%
Cc1cccc(Nc2nc(N[C@H]3CCCC[C@H]3N)ncc2C(N)=O)c1.Cl [GSK986310]	6%	0%	24%	62%	59%	50%	67%	12%	0%	28%
O=C(Nc1n[nH]c2nc(-c3ccccc3O)ccc12)C1CC1 [SB-711880]	34%	31%	81%	6%	18%	41%	0%	0%	0%	8%
Cc1nn2c(=O)cc(N3CCO[C@H](C)C3)nc2n1Cc1cccc(Cl)c1Cl [GSK2373693]	0%	35%	17%	6%	4%	17%	17%	35%	0%	35%
Cl.Cl.NC(CNC(=O)c1cc(Br)c(-c2ccnc3[nH]ccc23)s1)c1ccccc1 (stereo not drawn) [GSK1322949]	20%	67%	35%	95.2%	90.8%	100%	44%	0%	12%	58%

Source: PMC5540273 (PLoS ONE, 2017)
